Rv3671c inh = Rv3671c serine protease inhibitors, primary screen, biochemical, fluorescence polarization, M. tuberculosis H37Rv | P9WHR9 | inhibition, % at 5.96 µM | actives 0.048% (n = 320,000); in the data active = inhibition above about 38%;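 also: extracellular domain of Rv3671c used as enzyme; 0% = enzyme with DMSO and 100% = no enzyme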
Mtb FBA inh = Mtb FBA enzyme inhibitors, primary screen, biochemical, fluorescence, strain H37Rv | Fructose-bisphosphate aldolase (Mycobacterium tuberculosis (strain ATCC 25618 / H37Rv)), … | purified M. tuberculosis FBA, fluorescence read-out | inhibition, % at 1 µM | actives 2.3% (n = 360,000); in the data active = inhibition above about 27%;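 also: 0% = vehicle and 100% = reference inhibitor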
Target sequence (P9WQA3 whole entry, looked up): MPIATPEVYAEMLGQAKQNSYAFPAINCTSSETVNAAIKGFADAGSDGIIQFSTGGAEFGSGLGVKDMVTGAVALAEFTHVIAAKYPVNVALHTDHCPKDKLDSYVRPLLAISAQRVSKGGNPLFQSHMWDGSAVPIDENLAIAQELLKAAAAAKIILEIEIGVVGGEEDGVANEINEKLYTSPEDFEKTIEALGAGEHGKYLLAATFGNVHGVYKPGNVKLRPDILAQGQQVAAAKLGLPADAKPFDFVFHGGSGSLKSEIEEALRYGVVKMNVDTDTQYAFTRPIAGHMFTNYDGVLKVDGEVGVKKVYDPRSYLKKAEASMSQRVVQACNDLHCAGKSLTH
GDH-TPI inh = GDH-TPI coupling enzyme inhibitors, primary screen, artefact control for M. tuberculosis FBA inhibitor project, biochemical, absorbance, full deck | GDH-TPI coupled enzyme counterscreen, NADH absorbance | inhibition, % at 4.8 µM | actives 1.2% (n = 360,000) | AID 588335, 2011; in the data active = inhibition above about 30%;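 also: 0% = DMSO wells and 100% = wells lacking the enzyme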
FadD28 FP inh = inhibitors of FadD28 bisubstrate probe binding, primary screen, biochemical, fluorescence polarization, single point. Mycobacterium tuberculosis FadD28 fatty-acid-AMP ligase. inhibition, % at 12.5 µM. actives 0.22% (n = 360,000); in the data active = inhibition above about 8.5%, passing the limit was not always enough
Mtb hypoxia inh = PubChem AID 1159583; fluorescence inhibition, % (test concentration not listed); actives 0.1% (n = 300,000); M. tuberculosis hypoxia-regulated fluorescent reporter, fluorescence; in the data active = fluorescence inhibition mostly above about 23%, no sharp cut-off; inactive = mostly below about 17%
UGM FP inh = M. tuberculosis UGM enzyme inhibitors, primary screen, biochemical, fluorescence polarization, single point. UDP-galactopyranose mutase (Mycobacterium tuberculosis (strain ATCC 25618 / H37Rv)), …. purified UGM, fluorescence polarization probe displacement. inhibition, % at 10 µM. actives 0.06% (n = 320,000); in the data active = inhibition above about 10%, passing the limit was not always enough
Numbers without * were called inactive; ? = inconclusive; / = no result given; + = active, no number. Sampled rows, rich in hits. Any-hit rate of the full collection: about 3.5%.

SMILES	Rv3671c inh	Mtb FBA inh	GDH-TPI inh	FadD28 FP inh	Mtb hypoxia inh	UGM FP inh
O=C(O)COc1ccccc1C=NNC(=O)c1cc(-c2ccccc2)nc2ccccc12	/	/	/	/	-10.4	/
Cc1ccc(-n2c(SCC(=O)NN=C/C=C/c3ccccc3[N+](=O)[O-])nc3ccccc3c2=O)cc1	/	/	/	/	-2.0	/
CCOC(=O)C1Nc2ccccc2C2c3ccccc3CC12 (stereo not given)	4.3	33.4*	10.9	-5.6	19.1	3.5
O=C(NN=C/C(Br)=C/c1ccccc1)c1ccncc1	/	/	/	/	20.4	/
COc1ccccc1-c1nc(C#N)c(NCc2ccc(F)cc2)o1	8.1	112.7*	14.2	-2.4	5.1	-2.3
CCOc1ccc(C(C)=NNC(=O)C(OC)c2ccccc2)cc1 (stereo not given)	/	/	/	/	-2.1	/
Cc1cc(=O)n2[nH]c(C(=O)O)nc2n1	0.7	7.8	4.2	-0.4	4.0	2.9
O=c1cc(-c2ccccc2)nc2c(-c3ccccc3)c(C(F)(F)F)[nH]n12	4.4	+	10.0	?	9.6	0.2
Cc1ccccc1/C=C/c1nc2ccccc2c(=O)[nH]1	-12.6	-3.7	33.5*	-3.6	-3.8	1.4
CCC(C)NC(=O)c1cn(CC)c2cc(N3CCN(C(=O)c4ccco4)CC3)c(F)cc2c1=O (stereo not given)	5.6	54.3*	25.8	-1.1	5.3	0.9
COc1ccc(C=NNc2nnc(-c3ccccc3)c(=O)[nH]2)cc1	/	/	/	/	7.0	/
O=C(Nc1c(-c2ccccc2)nc2ccccn12)c1ccccc1	0.9	-1.4	0.8	0.1	14.2	-1.6
O=C1/C(=C/c2ccc(O)c([N+](=O)[O-])c2)SC(=S)N1Cc1ccccc1	-9.2	-2.6	2.5	2.1	/	-0.7
CC(CC(=O)Nc1ccc(C)c(Cl)c1)=NNC(=O)Cc1cnc(N)s1	/	/	/	/	7.2	/
CCCn1c(CCC(=O)O)ccc1-c1ccccc1	-7.7	14.7	-9.3	-3.8	2.9	1.4
CC(C)CNc1ncnc2c1sc1nc(N3CCOCC3)c3c(c12)CC(C)(C)OC3	-10.5	4.2	3.7	-3.3	5.7	0.1
CCCNC(=O)C12CCC(C)(c3nc4cc(C)c(C)cc4nc31)C2(C)C (stereo not given)	-4.5	1.8	54.9*	-1.2	15.3	-0.7
COc1ccc(-c2nc3ccccc3n2Cc2ccc(C)cc2)cc1	-7.3	5.3	0.0	-14.4	/	0.1
CCOC(=O)C1=C(c2ccccc2)N=c2sc(=Cc3ccco3)c(=O)n2C1c1cccs1 (stereo not given)	/	/	/	/	-8.4	/
CNCc1sccc1C	0.9	33.9*	2.8	-0.1	2.9	1.9
CCOC(=O)c1ccc(N=NN(C)C)cc1	-3.2	-0.4	36.0*	-0.3	1.1	2.1
O=c1[nH]ncc(N/N=C\c2ccncc2)c1Cl	0.2	-3.9	43.6*	-2.0	/	-0.2
CC(C)c1cc(C(C)C)n2nc(N)nc2n1	4.7	18.4	5.6	-2.6	-2.9	-0.7
O=C(O)CC1S/C(=N/N=C/c2ccc(-c3ccccc3[N+](=O)[O-])o2)NC1=O (stereo not given)	-67.7	-4.5	39.6*	0.0	/	-3.4
CCOC1=C/C(=C/c2c(N)n3nc(-c4ccccc4)sc3nc2=O)C=CC1=O	/	-0.1	20.8	15.7*	15.4	/
SMILES	Rv3671c inh	Mtb FBA inh	GDH-TPI inh	FadD28 FP inh	Mtb hypoxia inh	UGM FP inh
COc1ccc(CCNc2oc(-c3ccccc3OC)nc2C#N)cc1	0.1	+	17.9	-3.5	9.6	-0.2
CCCCNC(=S)N/N=C/c1ccc(C)s1	0.9	5.6	63.3*	-0.7	/	0.8
Cc1cccc(S(=O)(=O)C(C#N)c2nc3ccccc3nc2N2CCCC2)c1 (stereo not given)	2.2	74.4*	6.7	-6.3	24.1	0.9
O=C(NN=Cc1cn(-c2ccccc2)nc1-c1ccc2c(c1)OCCO2)c1ccncc1	/	/	/	/	-4.0	/
Cc1nc2sc(-c3ccccc3)cc2c(=O)n1N=CN(C)C	/	/	/	/	12.7	/
Cc1cc(OCC(=O)C(C)(C)C)c2c(C)c(C)c(=O)oc2c1	-5.5	48.6*	5.1	-1.9	-0.5	-2.2
CCC(=O)N1CC2(CC(c3cccc(NC(=O)COc4ccc(Cl)cc4)c3)=NO2)CC1C(N)=O (stereo not given)	/	/	/	/	3.2	/
CC1Cc2cc(/C=C3/SC(=S)NC3=O)ccc2O1 (stereo not given)	7.7	-8.5	36.5*	-0.4	6.2	0.2
Cc1cc(C(=O)NN=Cc2ccco2)n[nH]1	/	/	/	/	-4.9	/
O=S(=O)(O)c1cccc(N=Nc2c(O)ccc3ccccc23)c1	-19.6	-29.3	-16.1	3.4	35.8*	0.8
COc1ccc2c(c1)CC(C)CC2=NNC(=O)c1ccco1 (stereo not given)	/	/	/	/	8.6	/
CC1CN(C(C)CO)C(=O)c2cccc(NC(=O)C3CC3)c2OC1CN(C)Cc1ccc(Oc2ccccc2)cc1 (stereo not given)	/	/	/	/	6.3	/
CC(=O)Oc1ccccc1C(=O)Oc1ccc(C=Nn2cnnc2)cc1	/	/	/	/	-4.6	/
COc1ccc(N2C(=O)/C(=C/c3ccc(N(C)C)o3)C(=O)NC2=S)cc1	-18.5	-9.9	7.6	2.5	8.3	-7.6
O=C(Cc1ccccc1)c1ccc(N2CCOCC2)cc1	/	6.2	37.1*	-0.2	/	/
Cc1ccc(C(=O)N/C(=C\c2ccc(-c3cc(Cl)ccc3Cl)o2)C(=O)NCc2cccnc2)cc1	-26.3	8.6	40.2*	0.3	2.1	-0.4
O=C(N/N=C/c1c(O)n(Cc2ccc(F)cc2)c(=O)[nH]c1=O)c1ccccc1O	-30.6	11.9	50.6*	18.5*	4.8	1.3
O=C(N/N=C/c1ccc(-c2ccc([N+](=O)[O-])cc2)o1)c1cccnc1	1.6	-4.5	33.2*	-3.1	/	2.2
Cc1cc(C(=O)N/N=C/c2ccc(-c3ccccc3Cl)o2)n[nH]1	-0.1	2.1	34.5*	-0.8	/	-0.4
C[C@]12NC(Cc3ccccc31)c1ccccc12	/	/	/	/	1.4	/
CS(=O)(=O)N1CCN(C(=O)c2cc(-c3cccs3)nc3ccccc23)CC1	1.0	124.7*	31.3*	-1.5	/	1.8
COc1cccc2cc(C(=O)NCc3ccco3)c(=O)oc12	-2.8	1.0	12.2	-0.5	11.5	2.1

Compound activity from PubChem.
